In the library only some 2.2% were active in any assay of this set; here they are far more common.
mIDH1 inhibitor – qHTS for Inhibitors of mutant isocitrate dehydrogenase 1 (IDH1): qHTS; Isocitrate dehydrogenase [NADP] cytoplasmic (Homo sapiens), O75874; IDH1-R132H enzyme, NADPH consumption, diaphorase/resazurin fluorescence; Potency, µM (top dose mostly 76.6 µM), without a hit: at the highest dose activity change, negative = inhibition, most hits filed as inhibitors; 0.093% of 390,000 active; AID 602179, 2012; further: potency means the concentration at half of the fitted maximal effect; on the % scale 0 is the no-effect control and ±100 the full control effect; nearly all actives have a fitted effect of over 65% in size
Target sequence (O75874 whole entry R132H, stated change not applied): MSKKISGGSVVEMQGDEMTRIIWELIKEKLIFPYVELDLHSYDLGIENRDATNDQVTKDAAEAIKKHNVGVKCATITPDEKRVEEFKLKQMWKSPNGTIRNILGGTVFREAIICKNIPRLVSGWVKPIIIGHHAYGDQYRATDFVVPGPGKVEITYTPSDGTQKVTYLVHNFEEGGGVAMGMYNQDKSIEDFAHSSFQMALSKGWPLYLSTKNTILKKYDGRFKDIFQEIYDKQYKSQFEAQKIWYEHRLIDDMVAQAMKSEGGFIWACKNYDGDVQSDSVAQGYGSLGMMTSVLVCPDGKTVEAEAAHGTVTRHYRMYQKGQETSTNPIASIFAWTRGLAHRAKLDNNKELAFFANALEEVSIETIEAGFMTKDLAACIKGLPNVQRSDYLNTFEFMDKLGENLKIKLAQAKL
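IDH1-R132H (0.5 ug/mL dispensed) in pH 7.5 Tris buffer was preincubated 30 min with compound, then given a substrate mix of 0.016 mM NADPH and 2 mM alpha-KG for 80 min at room temperature; remaining NADPH was read by diaphorase/resazurin fluorescence.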
HepG2 tox – qHTS for Inhibitors of TGF-b: Cytotox Counterscreen. 0.76% of 410,000 active. HepG2 CAGA-GFP viability, ATP luminescence, 18 h. Potency, µM (doses to about 46.1 µM), without a hit: at the top dose activity change, negative = cytotoxicity, most hits filed as cytotoxic. AID 588856, 2011; further: potency means the concentration at half of the fitted maximal effect
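HepG2 CAGA-GFP cells (1000/well, DMEM with 1% FBS) received compound, then TGF-beta at 500 pg/mL final, and were incubated 18 hours at 37 degrees C. Viability was read by CellTiter-Glo luminescence. Media-only wells were set as complete cell-killing and DMSO as no toxicity.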
TGFb inhibitor – qHTS for Inhibitors of TGF-b; AID 588855, 2011; Potency, µM (doses to about 46.1 µM), for the others: at the highest dose activity, negative = inhibition, actives largely listed as inhibitors; HepG2 CAGA-GFP TGF-b/SMAD3 reporter, GFP fluorescence, 18 h; TGF-beta stimulated, 500 pg/mL final; 1.2% of 410,000 active; further: potency means the concentration at half of the fitted maximal effect; on the % scale 0 is the no-effect control and ±100 the full control effect; nearly all actives have a fitted effect of over 65% in size
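HEPG2 CAGA-GFP cells (1000/well, DMEM with 1% FBS) were pre-incubated 2 h at 37 degrees C, given compound by pin tool, then stimulated with TGF-beta at 500 pg/mL final for 18 h before per-cell GFP fluorescence imaging.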
LDHA block – qHTS assay for inhibitors of human lactate dehydrogenase. L-lactate dehydrogenase A chain (Homo sapiens), P00338. purified LDHA, NADH/diaphorase-resazurin fluorescence; hits give low values. activity change, % (values are at about 110 or 230 µM). 0.15% of 480,000 active. AID 1347041, 2019; in the data active means activity change below about -30%; inconclusive means mostly about -25% to -30%;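 further: plate controls were DMSO wells for no effect and wells without enzyme for full effect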
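Remaining NADH was detected by diaphorase (0.133 mg/mL) converting 37 µM resazurin to fluorescent resorufin, read at 0 and 20 minutes. The preceding 5-minute room-temperature reaction used 2 nM LDHA, 0.2 mM sodium pyruvate and 0.06 mM NADH at pH 7.4.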
ATXN2 expr inh – Primary qHTS for Inhibitors of ATXN expression | AID 1745845, 2022 | Potency, µM (titrated, usually from 57 µM), without a hit: at the top dose activity change, negative = inhibition, usual class: inhibitors | HEK-293 ATXN2-luciferase reporter, luminescence, 24 h | 0.72% of 360,000 active; further: potency means the concentration at half of the fitted maximal effect; on the % scale 0 is the no-effect control and ±100 the full control effect; nearly all actives have a fitted effect of over 55% in size
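qHTS (up to 57 uM final) was run with 24 h compound exposure of reporter cells at 37 °C. Each well was multiplexed: SteadyGlo luminescence measured ATXN2-luciferase expression after a fluorogenic Gly-Phe-AFC viability readout (25 uM final).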
S2 tox – Viability Counterscreen for Primary qHTS for Inhibitors of ATXN expression; S2 cells (HEK-293 line with an ATXN2-luciferase reporter) viability, CellTiter-Fluor protease fluorescence, 24 h; Potency, µM (titrated, usually from 56.7 µM), usual class: cytotoxic; 0.49% of 400,000 active; further: potency means the concentration at half of the fitted maximal effect; nearly all actives have a fitted effect of over 40% in size
Active calls of the source: *; i = inactive; u = inconclusive; x = no result given; ! = not confirmed by another sample. Unless noted, the call rests on the fitted dose curve; in most records, active means well fitted curve in the direction sought with a large enough effect; inconclusive means small, poorly fitted or top-dose-only effect, or another doubt; inactive means no such curve, though single readings can be large; an effect the other way counts as inactive or inconclusive.

SMILES	mIDH1 inhibitor	HepG2 tox	TGFb inhibitor	LDHA block	ATXN2 expr inh	S2 tox
CSc1nsc(N/N=C/c2ccc3c(c2)OCO3)c1C#N	8.5%	6.7%	10.2%	-1.6	71.8%	i
CCN1CCN(Cc2ccc(NC(=O)c3ccc(C)c(NC(=O)c4cc(-c5ccc(Br)cc5)n[nH]4)c3)cc2C(F)(F)F)CC1	0.6%	-96.4%	u	-6.5	31.6µM*	25.1µM*
Cc1cccc(N2CCN(C(=O)CS(=O)(=O)Cc3nc(-c4ccccc4C)oc3C)CC2C)c1 (centres undefined)	15.2%	-33.7%	11.2µM*	10.3	u	i
COc1ccc(/C=C/C(=O)OC2CCC(C(C)(C)C)CC2)cc1OC (centres undefined)	x	x	x	12.3	x	x
Cc1nc2ccc(CN(C)c3ccc(C(=O)N[C@@H](CCC(=O)O)C(=O)O)s3)cc2c(=O)[nH]1	x	x	x	x	0.1µM*	i
COc1cc(/C=C(/C#N)c2ccc(C(F)(F)F)cn2)ccc1O	x	x	x	6.4	x	x
COc1cc(/C=C/C(=O)N2CCC=CC2=O)cc(OC)c1OC	-4.4%	-89.9%	u	-2.5	10µM*	10µM*
COc1ccccc1N(C(=O)c1snc(C(N)=O)c1N)C(C(=O)NC1CCCC1)c1ccco1 (centres undefined)	-17.4%	-22.2%	u	5.1	5.2%	u
O=C1C[C@H]2C=CCc3cccc(c32)CN1Cc1ccc(Cl)cc1	x	-58.8%	10µM*	x	x	x
Cc1cccc(C)c1NC(=O)CNC(=O)c1ccc2c(c1)NC(=O)CS2	5.7%	0.1%	-2.2%	-3.5	6.3%	i
CCOC(=O)c1c(C)oc2nc(C)nc(NCc3ccc(C)cc3)c12	-8.1%	4.9%	26.8%	7.5	2.0%	i
Cc1nc(-c2ccc(F)cc2)c(CC(=O)N(C)CC(=O)Nc2ccc(Cl)c(C(F)(F)F)c2)s1	-9.5%	-82.1%	17.8µM*	-1.0	u	i
CCC1CCCCN1C(=O)Cn1c(-c2ccccc2)nc(C)cc1=O (centres undefined)	x	x	x	-33.4*	x	x
Clc1ccc(-c2nc(-c3ccccn3)no2)cc1	x	x	x	4.3	x	x
CN1CCC(NC(=O)C2(C)CCN2Cc2ccc3ccccc3c2)CC1 (centres undefined)	x	-2.3%	-2.1%	-3.9	14.2%	i
c1ccc(NCc2nnc3n2CCCCC3)cc1	0.8%	-1.2%	-10.8%	-7.2	7.0%	i
Cc1cccc(N2CCN(C(=S)Nc3ccc4nc(N5CCN(C)CC5)cc(C)c4c3)CC2C)c1 (centres undefined)	2.0%	10µM*	u	-1.0	x	x
Cc1nc2cc(F)ccc2cc1C(=O)N1CCN(c2ccccc2)CC1	x	x	x	0.2	x	x
COc1ccc(CNC(=O)C2CCCN(c3nnc(C)c4c(C)n(-c5ccc(C)cc5)nc34)C2)cc1 (centres undefined)	-1.2%	-47.5%	u	-2.6	-11.0%	u
CCCCn1cnc2cc(NCc3ccc(OCC)cc3)ccc21	11.6%	-34.1%	10µM*	22.6	8.4%	i
CCOC(=O)C1=C(O)C(=O)N(c2ccccc2)C1c1ccccc1F (centres undefined)	x	x	x	-1.9	x	x
O=C(Nc1cc([N+](=O)[O-])ccc1O)c1cccc(NC(=O)c2ccco2)c1	-5.9%	-1.5%	-3.7%	-45.4*	3.8%	i
O=C(CN1CCOCC1)N/N=C/c1c(O)ccc2ccccc12	12.6%	-0.4%	-4.2%	4.6	10.6µM*	u
Clc1cccc(Cc2c(-c3ccco3)nc3ccc(Br)cn23)c1	x	-115.0%	12.6µM*	-4.2	u	x
Cc1cccc(-c2nc(CN3CCCC(C(=O)NC4CCCCCC4)C3)c(C)o2)c1 (centres undefined)	2.3%	-59.0%	11.2µM*	3.3	-17.1%	u
SMILES	mIDH1 inhibitor	HepG2 tox	TGFb inhibitor	LDHA block	ATXN2 expr inh	S2 tox
CCOc1ccc(S(=O)(=O)Nc2ccc(C(=O)N3CC(C)OC(C)C3)cc2)cc1 (centres undefined)	6.4%	-6.1%	u	-1.1	-5.2%	i
COc1ccc(-c2sc3ccccc3c2-c2ccc(OCCN3CCCCC3)cc2)cc1	5.2%	-11.1%	31.6%	-5.5	-7.9%	i
COc1ccccc1N(C(C)=O)C1=C(Cl)C(=O)c2ccccc2C1=O	10.2%	11.2µM*	-17.7%	64.2	x	x
Cc1cc(C(=O)c2ccc(C(C)(C)C)cc2)c(NC(=O)CCl)s1	6.9%	-101.8%	15.8µM*	9.4	u	u
CC(=O)Nc1sc2c(c1-c1nc3ccccc3s1)CNC2	x	x	x	16.5	21.7µM*	x
COc1ccc(C(=O)N2CCN(S(=O)(=O)c3ccc(C)cc3C)CC2)cc1S(=O)(=O)N1CCOCC1	0.7%	1.2%	-1.4%	2.9	x	i
CCOC(=O)[C@]12Cc3c(cc(OC)c(OC)c3OC)[C@H]1N(Cc1ccccc1)C(=O)c1cc(F)c(F)cc12	x	x	x	0.9	-16.4%	u
CCOC(=O)[C@]12Cc3c(cc(OC)c(OC)c3OC)[C@H]1N(Cc1ccccc1)C(=O)c1cc(OC)ccc12	x	x	x	-0.2	20µM*	11.2µM*
CC(C)C(C(=O)NCc1ccco1)N(CC1CCCO1)C(=O)CNS(=O)(=O)c1ccccc1 (centres undefined)	1.3%	9.1%	-1.5%	-4.2	-16.1%	u
S=c1[nH]nc(-c2cccs2)n1/N=C/c1cn(-c2ccccc2)nc1-c1cccs1	6.2%	-26.9%	17.8µM*	-2.9	68.9%	i
CC(NC(=O)c1ccc([N+](=O)[O-])o1)C12CC3CC(CC(C3)C1)C2 (centres undefined)	-3.1%	-51.2%	11.2µM*	-4.9	-26.4%	i
Cc1ccccc1-n1nnnc1SCC(=O)N(C)C1CCS(=O)(=O)C1 (centres undefined)	-13.8%	0.0%	-8.4%	-0.6	4.7%	i
CCC(=NC(C)c1ccccc1)c1c(O)n(C)c(=O)n(C)c1=O (centres undefined)	-2.1%	-17.4%	-10.4%	-14.2	-25.1%	i
c1ccc2c(c1)C1=NCCN1c1ccccc1-2	-2.7%	-24.0%	10µM*	-0.1	x	i
